# Assay results taken from PubChem BioAssay (NCATS).
# Records with an inconclusive call do not appear. Entries that show only a call come without a potency. Calls of active or inactive are those of the source. The call rests on the fitted dose curve; in most records, active means well fitted inhibition curve with a large enough effect; inconclusive means small, poorly fitted or top-dose-only effect; inactive means flat fitted curve, though single readings scatter.
# Tested on: not listed separately
# Assay: qHTS profiling for inhibitors of Plasmodium falciparum proliferation (AID 504749); further: nearly all actives have a fitted effect of over 60% in size
# Settings: P. falciparum in erythrocytes, SYBR Green DNA, 72 h; at 28.7 µM (top of the series); parasite line B
# Outline: (§1)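 P. falciparum-infected erythrocytes (0.3% parasitemia, 2.5% hematocrit) incubated with compound 72 h at 37 C, 5% CO2. Parasite DNA detected by SYBR Green after lysis, overnight at room temperature; normalised to 0.29 uM artemisinin and DMSO.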
# Potency means the concentration at half of the fitted maximal effect.
row,Structure (SMILES),"activity, negative = inhibition"
1,Cc1cccc(C)c1NC(=O)CN1CCCCCC1,4.72% (inactive)
2,CC(=O)OC[C@H]1O[C@@H](n2ncc(=O)[nH]c2=O)[C@H](OC(C)=O)[C@@H]1OC(C)=O,0.953% (inactive)
3,CC(C)Cn1cnc2c1c(=O)n(C)c(=O)n2C,1.13% (inactive)
4,CN1CCN(c2c(F)cc3c(=O)c(C(=O)O)cn4c3c2SCC4)CC1,-29% (inactive)
5,COc1ccccc1N1CCN(CCCCNC(=O)c2ccc(-c3ccc(C(C)=O)cc3)cc2)CC1,20.5% (inactive)
6,CC(=O)Oc1ccc(C)cc1,10.5% (inactive)
7,Cc1cccc(C)c1NC(=O)c1ccccc1C(=O)O,8.59% (inactive)
8,CC(=O)Nc1ccc(OCC(O)CNC(C)C)cc1 (centres undefined),11.8% (inactive)
9,CC(=O)NC(=O)c1ccccc1O,7.59% (inactive)
10,Cc1nc(-c2ccc(Cl)cc2)oc1COC(C)(C)C(=O)O,9.87% (inactive)

# Tested on: 3D7
# Assay: as above
# Settings: P. falciparum in erythrocytes, SYBR Green DNA, 72 h; series mostly up to 28.7 µM
# Outline: as §1
row,Structure (SMILES),Potency
1,CCNC(=O)/C=C/c1cccc(Br)c1,inactive
2,CCc1oc2ccccc2c1C(=O)c1cc(I)c(O)c(I)c1,inactive
3,NCc1ccccc1Sc1ccccc1CO,inactive
4,O=C(O)C1(C(=O)O)CCC1.[NH2-].[NH2-].[Pt+2],inactive
5,Cc1cc(CC(=O)O)c(C)n1-c1ccc(Cl)cc1,inactive
6,COc1cc([C@H]2Oc3cc([C@H]4Oc5cc(O)cc(O)c5C(=O)[C@@H]4O)ccc3O[C@@H]2CO)ccc1O,inactive
7,OC(C#CCN1CCCC1)(c1ccccc1)c1ccccc1,inactive
8,O=[N+]([O-])c1cccc(S(=O)(=O)NCCNS(=O)(=O)c2cccc([N+](=O)[O-])c2)c1,inactive
9,Nc1nc(N)c(-c2ccccc2)s1,inactive
10,CCCCCCCCOc1ccc(C(=O)c2ccccc2)c(O)c1,inactive
11,CC1(COc2ccc(CC3SC(=O)NC3=O)cc2)CCCCC1 (centres undefined),inactive
12,N#CCC(=O)NN,inactive
13,CC(=O)N[C@@H](CCC(=O)O)C(=O)O,inactive
14,O=C(Nc1ncc([N+](=O)[O-])s1)c1cccs1,inactive
15,CC(=O)NO,inactive
16,C/C=C/C=N/NC(=O)c1ccncc1,inactive
17,O=C(O)c1ccc(S(=O)(=O)N(Cl)Cl)cc1,inactive

row,Structure (SMILES),Potency
1,COc1ccc(/C=N/NC(=O)c2ccncc2)cc1OC,inactive
2,O=C(O)CCc1nc2ccccc2[nH]1,0.0045 µM (active)
3,Nc1ccc(S(=O)(=O)NCc2ccccc2)cc1,inactive
4,CO[C@]12C[C@@H](COC(=O)c3cncc(Br)c3)CN(C)[C@@H]1Cc1cn(C)c3cccc2c13,inactive
5,CN1CCN(c2cc3c(cc2F)c(=O)c(C(=O)O)cn3-c2ccc(F)cc2)CC1,inactive
6,Cc1cccc(C)c1NC(=O)CN1CCCCCC1,inactive
7,CC(=O)OC[C@H]1O[C@@H](n2ncc(=O)[nH]c2=O)[C@H](OC(C)=O)[C@@H]1OC(C)=O,inactive
8,CC(C)Cn1cnc2c1c(=O)n(C)c(=O)n2C,inactive
9,CN1CCN(c2c(F)cc3c(=O)c(C(=O)O)cn4c3c2SCC4)CC1,inactive
10,COc1ccccc1N1CCN(CCCCNC(=O)c2ccc(-c3ccc(C(C)=O)cc3)cc2)CC1,inactive
11,CC(=O)Oc1ccc(C)cc1,inactive
12,Cc1cccc(C)c1NC(=O)c1ccccc1C(=O)O,inactive
13,CC(=O)Nc1ccc(OCC(O)CNC(C)C)cc1 (centres undefined),inactive
14,CC(=O)NC(=O)c1ccccc1O,inactive
15,CCCCCCCCCCCCCC[N+](C)(C)Cc1ccccc1,3.55 µM (active)
16,Cc1nc(-c2ccc(Cl)cc2)oc1COC(C)(C)C(=O)O,inactive

# Tested on: 7G8
# Assay: as above
# Settings: P. falciparum in erythrocytes, SYBR Green DNA, 72 h; series mostly up to 28.7 µM
# Outline: as §1
row,Structure (SMILES),Potency
1,CCNC(=O)/C=C/c1cccc(Br)c1,inactive
2,CC(C)(C)CC(C)(C)c1ccc(O)c(-n2nc3ccccc3n2)c1,5.01 µM (active)
3,CCc1oc2ccccc2c1C(=O)c1cc(I)c(O)c(I)c1,inactive
4,NCc1ccccc1Sc1ccccc1CO,11.2 µM (active)
5,O=C(O)C1(C(=O)O)CCC1.[NH2-].[NH2-].[Pt+2],14.1 µM (active)
6,Cc1cc(CC(=O)O)c(C)n1-c1ccc(Cl)cc1,11.2 µM (active)
7,COc1cc([C@H]2Oc3cc([C@H]4Oc5cc(O)cc(O)c5C(=O)[C@@H]4O)ccc3O[C@@H]2CO)ccc1O,11.2 µM (active)
8,CCN(CC)CCOc1ccc2c(c1)C(=O)c1cc(OCCN(CC)CC)ccc1-2,7.94 µM (active)
9,OC(C#CCN1CCCC1)(c1ccccc1)c1ccccc1,11.2 µM (active)
10,Nc1nc(N)c(-c2ccccc2)s1,inactive
11,CCCCCCCCOc1ccc(C(=O)c2ccccc2)c(O)c1,inactive
12,CC1(COc2ccc(CC3SC(=O)NC3=O)cc2)CCCCC1 (centres undefined),inactive
13,N#CCC(=O)NN,inactive
14,O=C(CN1CCN(Cc2ccc3c(c2)OCO3)CC1)N1c2ccccc2Sc2ccccc21,7.94 µM (active)
15,O=C(CCN1CCN2CCCC2C1)N1c2ccccc2Sc2ccc(Cl)cc21 (centres undefined),8.91 µM (active)
16,CC(=O)N[C@@H](CCC(=O)O)C(=O)O,inactive
17,O=C(Nc1ncc([N+](=O)[O-])s1)c1cccs1,inactive
18,Cc1ccc2c(Br)cc(Br)c(O)c2n1,7.08 µM (active)

row,Structure (SMILES),Potency
1,CC(=O)NO,inactive
2,C/C=C/C=N/NC(=O)c1ccncc1,inactive
3,O=C(O)c1ccc(S(=O)(=O)N(Cl)Cl)cc1,inactive
4,COc1ccc(/C=N/NC(=O)c2ccncc2)cc1OC,inactive
5,Nc1ccc(S(=O)(=O)NCc2ccccc2)cc1,inactive
6,CN1CCN(c2cc3c(cc2F)c(=O)c(C(=O)O)cn3-c2ccc(F)cc2)CC1,inactive
7,Cc1cccc(C)c1NC(=O)CN1CCCCCC1,inactive
8,CC(=O)OC[C@H]1O[C@@H](n2ncc(=O)[nH]c2=O)[C@H](OC(C)=O)[C@@H]1OC(C)=O,inactive
9,CC(C)Cn1cnc2c1c(=O)n(C)c(=O)n2C,inactive
10,COc1ccccc1N1CCN(CCCCNC(=O)c2ccc(-c3ccc(C(C)=O)cc3)cc2)CC1,12.6 µM (active)
11,CC(=O)Oc1ccc(C)cc1,inactive
12,O=S(c1cc(Cl)cc(Cl)c1O)c1cc(Cl)cc(Cl)c1O,inactive
13,Cc1cccc(C)c1NC(=O)c1ccccc1C(=O)O,inactive
14,CC(=O)Nc1ccc(OCC(O)CNC(C)C)cc1 (centres undefined),inactive
15,CC(C)(Cc1c[nH]c2ccccc12)NCC(O)COc1ccccc1C#N (centres undefined),8.91 µM (active)
16,CC(=O)NC(=O)c1ccccc1O,inactive
17,CCCCCCCCCCCCCC[N+](C)(C)Cc1ccccc1,2.24 µM (active)
18,Cc1nc(-c2ccc(Cl)cc2)oc1COC(C)(C)C(=O)O,inactive
